Results filed as inconclusive are left out. Entries that show only a call come without a potency. A number with no mark means an inactive call. Activity calls are given as the source filed them. The call rests on the fitted dose curve; in most records, active means well fitted curve in the direction sought with a large enough effect; inconclusive means small, poorly fitted or top-dose-only effect, or another doubt; inactive means no such curve, though single readings can be large; an effect the other way counts as inactive or inconclusive.
How the values were obtained:
[1] = qHTS for Inhibitors of the Aldehyde Dehydrogenase Family (ALDH1A2, ALDH1A3, ALDH2, ALDH3A1) (AID 2061307); further: nearly all actives have a fitted effect of over 50% in size; on potency: test system not described further here; potency means the concentration at half of the fitted maximal effect
[2] = molecular target: Aldehyde dehydrogenase, mitochondrial (Homo sapiens) (UniProt P05091); assay: qHTS for Inhibitors of the Aldehyde Dehydrogenase Family (ALDH2) Primary screen (AID 2061308); further: nearly all actives have a fitted effect of over 55% in size
[3] = molecular target: Retinaldehyde dehydrogenase 3 (Homo sapiens) (UniProt P47895); assay: qHTS for Inhibitors of the Aldehyde Dehydrogenase Family (ALDH1A3) Primary screen (AID 2061315)
[4] = molecular target: Aldehyde dehydrogenase 1A1 (Homo sapiens) (UniProt P00352); assay: qHTS for Inhibitors of the Aldehyde Dehydrogenase Family (ALDH1A1) Confirmatory screens (AID 2061316); further: nearly all actives have a fitted effect of over 65% in size; further: potency means the concentration at half of the fitted maximal effect
[5] = BET inhibitor-based combinations targeting novel dependencies in MECOM-rearranged (r) AML: SET-2 cell line (AID 2202231); conditions: SET-2 AML cells viability, CellTiter-Glo luminescence, 48 h; viability: hits give low values, series mostly up to about 46 µM; further: nearly all actives have a fitted effect of over 35% in size
Procedure, shortened: (§1)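 Here, 11-point titrations of each agent were applied to 500 seeded cells and incubated 48 hr; CellTiter-Glo signal, scaled against DMSO and empty wells, was integrated as AUC, then Z-scored within the individual line.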

[6] = BET inhibitor-based combinations targeting novel dependencies in MECOM-rearranged (r) AML: OCI-AML3 cell line (AID 2202232); conditions: Potency: OCI-AML3 viability; further: series mostly up to about 46 µM; nearly all actives have a fitted effect of over 35% in size
Procedure, shortened: as §1

[7] = BET inhibitor-based combinations targeting novel dependencies in MECOM-rearranged (r) AML: MV-4-11 cell line (AID 2202233); further: nearly all actives have a fitted effect of over 45% in size; further: potency means the concentration at half of the fitted maximal effect
Procedure, shortened: (§2)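 Normalized to DMSO and empty-well controls, the luminescence data from CellTiter-Glo after 48 hr drug exposure were fitted across 11 concentrations. Reported metrics are area under the dose-response curve and its Z-transformed form.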

[8] = BET inhibitor-based combinations targeting novel dependencies in MECOM-rearranged (r) AML: HNT-34 cell line (AID 2202234); further: nearly all actives have a fitted effect of over 35% in size
Procedure, shortened: as §2

[9] = BET inhibitor-based combinations targeting novel dependencies in MECOM-rearranged (r) AML: UCSD-AML1 cell line (AID 2202235); further: series mostly up to about 46 µM; nearly all actives have a fitted effect of over 40% in size
Procedure, shortened: as §2

[10] = BET inhibitor-based combinations targeting novel dependencies in MECOM-rearranged (r) AML: AML-191 cell line (AID 2202236; further: nearly all actives have a fitted effect of over 35% in size)
Procedure, shortened: as §1

[11] = BET inhibitor-based combinations targeting novel dependencies in MECOM-rearranged (r) AML: AML-194 cell line (AID 2202237; further: nearly all actives have a fitted effect of over 40% in size)
Procedure, shortened: as §1

[12] = molecular target: Retinaldehyde dehydrogenase 3 (Homo sapiens) (UniProt P47895); assay: qHTS for Inhibitors of the Aldehyde Dehydrogenase Family (ALDH1A3) Confirmatory screens (AID 2061311); further: nearly all actives have a fitted effect of over 60% in size; further: potency means the concentration at half of the fitted maximal effect
[13] = molecular target: Retinal dehydrogenase 2 (Homo sapiens) (UniProt O94788); assay: qHTS for Inhibitors of the Aldehyde Dehydrogenase Family (ALDH1A2) Confirmation screens (AID 2061314); further: nearly all actives have a fitted effect of over 65% in size; further: potency means the concentration at half of the fitted maximal effect

## COc1ccc(C2Nc3ccccc3C(=O)N2Cc2ccco2)cc1COc1ccc(NC(C)=O)cc1 (stereo unspecified)
[1]
  Potency: inactive
[2]
  Potency: inactive
[3]
  Potency: inactive

## CC(=O)c1cccc(-c2csc(N3CCC(C(N)=O)CC3)n2)c1
[1]
  Potency: 11.3 µM (active)
[2]
  Potency: inactive
[4]
  Potency: 5.65 µM (active)

## O=C(O)c1ccc(S(=O)(=O)N[C@H](Cc2ccc(O)cc2)C(=O)O)cc1
[1]
  Potency: inactive
[2]
  Potency: inactive
[3]
  Potency: inactive
[4]
  Potency: 10.1 µM (active)

## Cc1ccc2nc3sc(C(=O)Nc4ccncc4)cc3cc2c1
[1]
  Potency: 11.3 µM (active)
[2]
  Potency: inactive
[3]
  Potency: inactive
[4]
  Potency: 14.2 µM (active)

## N#Cc1nc(Nc2ccc(F)cc2)nc(NC2CCCC2)n1
[1]
  Potency: 3.16 µM (active)
[2]
  Potency: inactive
[3]
  Potency: inactive

## O=C(O)c1ccc(-n2cccc2/C=C2\SC(=O)N(Cc3ccc(Br)cc3)C2=O)cc1
[1]
  Potency: 5.04 µM (active)
[2]
  Potency: inactive
[3]
  Potency: inactive
[4]
  Potency: inactive

## NCC(=O)Nc1cncc(-c2nn3c(=O)cc(N4CCNCC4)nc3s2)c1
[1]
  Potency: inactive
[2]
  Potency: inactive
[3]
  Potency: inactive
[5]
  viability: 111%
[6]
  Potency: inactive
[7]
  Potency: inactive
[8]
  Potency: inactive
[9]
  Potency: inactive
[10]
  Potency: inactive
[11]
  Potency: inactive

## COc1ccc(C2Nc3ccccc3C(=O)N2CCCN(C)C)cc1COc1ccc(NC(C)=O)cc1 (stereo unspecified)
[1]
  Potency: 7.12 µM (active)
[2]
  Potency: inactive
[3]
  Potency: inactive

## C/C=C/C=C/C(O)=C1/C(=O)[C@]2(C)C3/C(=C(O)/C=C/C=C/C)C(=O)C4(C)C1[C@]1(C)O[C@@]4(O)[C@@]3(C)O[C@@]12O
[1]
  Potency: inactive
[2]
  Potency: inactive
[3]
  Potency: inactive
[4]
  Potency: 12.3 µM (active)

## COc1ccc(C2Nc3ccccc3C(=O)N2Cc2ccccc2Cl)cc1COc1ccc(NC(C)=O)cc1 (stereo unspecified)
[1]
  Potency: 8.96 µM (active)
[2]
  Potency: inactive
[3]
  Potency: inactive

## Cc1ccc(-n2c(C)cc(-c3nnc4n3CCCCC4)c2C)cc1
[1]
  Potency: inactive
[2]
  Potency: inactive
[3]
  Potency: inactive
[4]
  Potency: 20.1 µM (active)
[5]
  viability: 104%
[7]
  Potency: 23.5 µM (active)
[9]
  Potency: inactive
[10]
  Potency: inactive
[11]
  Potency: inactive

## CC(C)CCN(C)Cc1ccc(-c2ccccc2)cc1
[1]
  Potency: 25.1 µM (active)
[12]
  Potency: 4.19 µM (active)
[13]
  Potency: inactive

## O=C1Cc2cc(S(=O)(=O)N3CCNCC3)ccc2N1
[1]
  Potency: inactive
[12]
  Potency: inactive
[13]
  Potency: 17.9 µM (active)
[3]
  Potency: inactive

## O=C1Nc2cc(Cl)ccc2/C1=C\c1cc(Cl)c(O)c(Cl)c1
[1]
  Potency: 3.57 µM (active)
[12]
  Potency: inactive
[13]
  Potency: 25.2 µM (active)
[3]
  Potency: inactive
[4]
  Potency: 22.5 µM (active)

## CC(=O)c1c(C)n(-c2ccc(C)cc2)c2ccc(OC(=O)COc3ccccc3)cc12
[1]
  Potency: inactive
[12]
  Potency: inactive
[13]
  Potency: inactive
[4]
  Potency: inactive

## CC(=O)c1ccc(N2CCN(C(=O)CCS(=O)(=O)c3ccc4c(c3)oc(=O)n4C)CC2)cc1
[1]
  Potency: inactive
[12]
  Potency: 16.2 µM (active)

## O=C1Nc2ccc(Cl)cc2/C1=C\c1cc(Cl)c(O)c(Cl)c1
[1]
  Potency: 10.1 µM (active)
[12]
  Potency: inactive
[13]
  Potency: 12.7 µM (active)
[3]
  Potency: inactive

## COc1cccc(S(=O)(=O)N2CCC3(CC2)CC(CC(=O)NC2CC2)CCO3)c1 (stereo unspecified)
[1]
  Potency: inactive
[12]
  Potency: inactive

## CC(=O)Nc1sc2c(c1-c1csc3ccccc13)CCNC2
[1]
  Potency: inactive
[12]
  Potency: inactive
[13]
  Potency: 15.9 µM (active)
[3]
  Potency: inactive

## NC(=O)C1CCN(c2nc(-c3ccc4ccccc4c3)cs2)CC1
[1]
  Potency: 5.65 µM (active)
[12]
  Potency: inactive
[13]
  Potency: inactive
[3]
  Potency: inactive

## O=C(O)CN1C(=O)/C(=C/c2ccc(-c3cccc(Cl)c3)o2)SC1=S
[1]
  Potency: 11.3 µM (active)
[12]
  Potency: inactive
[13]
  Potency: 22.5 µM (active)
[3]
  Potency: inactive
[4]
  Potency: 7.98 µM (active)

## Cc1cc(C)nc(NC(=S)N2CCN(c3ccc4cn(C)nc4c3)CC2)c1
[1]
  Potency: inactive
[12]
  Potency: 15.9 µM (active)
[13]
  Potency: 12.7 µM (active)
[3]
  Potency: inactive
[4]
  Potency: 7.12 µM (active)

## Cc1sc(NC(=O)Cc2ccc3c(c2)OCO3)nc1-c1ccc2c(c1)CCN2
[1]
  Potency: 20.1 µM (active)
[12]
  Potency: 12.7 µM (active)
[13]
  Potency: 4 µM (active)
[3]
  Potency: inactive
[4]
  Potency: 3.18 µM (active)

## Cc1ccc(-c2cc(C(=O)NCc3cccc(F)c3)nn3cnnc23)cc1
[1]
  Potency: 8.91 µM (active)
[12]
  Potency: 8.91 µM (active)
[13]
  Potency: inactive

## CCC(=O)Nc1ccc(S(=O)(=O)NCc2ccc3c(c2)CCN3C(=O)c2ccc(C)cc2)cc1
[1]
  Potency: inactive
[12]
  Potency: inactive
[13]
  Potency: inactive

## CN1CCN(c2ccc(NC(=O)CN(C)Cc3c(O)ccc4ccccc34)cc2)CC1
[1]
  Potency: 7.12 µM (active)
[12]
  Potency: 22.5 µM (active)
[13]
  Potency: 7.12 µM (active)
[3]
  Potency: inactive
[4]
  Potency: 5.04 µM (active)

## COc1ccc(C2=NN(CC(=O)NCCc3ccc(OC)c(OC)c3)C(=O)CC2)cc1
[1]
  Potency: inactive
[12]
  Potency: inactive
[13]
  Potency: inactive

Reference: PubChem BioAssay (NCATS)
